Most compounds without a hit are left out; they make up all but 12% or so of the library.
Cycloheximide cs: counter-screen for Shiga toxin inhibitors: cycloheximide protein synthesis inhibition; AID 2314; max response, %; hit rate 12% among 300,000; cell reporter, cycloheximide protein synthesis inhibition counterscreen; in the data active = max response mostly above about 13%, no sharp cut-off; inactive = mostly below about 14%; also: read at 38.3 µM for the half of the compounds with a filed dose; 0% is about no effect
Sm TGR inh: blocks Schistosoma mansoni thioredoxin glutathione reductase; purified TGR, DTNB reduction, TNB absorbance 405 nm; AID 485364; Potency, µM (top dose mostly 114 µM), for inactives: at the highest dose activity change, negative = inhibition, actives largely listed as inhibitors; hit rate 3% among 360,000; Q962Y6; active = well fitted inhibition curve with a large enough effect; inconclusive = small, poorly fitted or top-dose-only effect; inactive = no such curve, though single readings can be large or run the other way; also: potency is read from the fitted curve at half-maximal effect; % is scaled to controls: 0 for no effect and ±100 for the full control effect; nearly all actives have a fitted effect of over 60% in size
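TGR 20 nM + NADPH 100 uM (dispensed conc.), cpd preinc 15 min RT; start with NADPH (500 uM addition) then DTNB (15 mM addition). Kinetic TNB absorbance, 405 nm filter. Four-parameter Hill fit across titration.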
FMDV inh: antivirals against foot and mouth disease virus. FMDV antiviral cell-based qHTS. Potency, µM (top dose mostly 57.9 µM), for the others: at the top dose activity change, negative = inhibition, most hits filed as inhibitors. hit rate 1.2% among 410,000; calls by dose curve; tested in HEK293T cells; also: read-out not given here; potency is read from the fitted curve at half-maximal effect; % is scaled to controls: 0 for no effect and ±100 for the full control effect; nearly all actives have a fitted effect of over 45% in size
Shiga inhibitor: Shiga toxin inhibition; Vero cells, Shiga toxin protein synthesis inhibition reporter; inhibition, % at 38.7 µM; hit rate 9.2% among 290,000; AID 2315; in the data active = inhibition mostly above about 28%, no sharp cut-off; inactive = mostly below about 43%; also: 0% is about no effect
* = called active by the depositor; u = inconclusive; x = no result given; ! = not active in a repeat.

SMILES | Cycloheximide cs | Sm TGR inh | FMDV inh | Shiga inhibitor
CCc1c(C(=O)Nc2ccccc2C(N)=O)csc1C | 31* | 0% | 20% | 38
C=CCSc1nnc(-c2cc3c(s2)-c2ccccc2CC3)o1 | 14* | 0% | 13% | 52*
Cn1ccsc1=NC(=O)c1ccc(S(=O)(=O)C(F)F)cc1 | 26* | 2% | 23% | 69*
CCOC(=O)N/N=C\c1ccc(C)s1 | 29* | -6% | 21% | 68*
CC1=NN(C(N)=S)C(=O)C1N=Nc1cccc(Cl)c1 (centres undefined) | 44* | u | 34% | 79*
CCCCOc1ccc(C(=O)Nc2cc(-c3cn4cccnc4n3)ccc2OC)cc1 | x | 0% | 0% | x
CC#CC(=O)N1CCC(C(=O)Nc2ccc(Oc3ccccc3)nc2)CC1 | 34* | 1% | 10% | 87*
Fc1ccccc1-n1ncc2c1ncn1nc(-c3ccccc3Cl)nc21 | x | 1% | 39% | x
Cc1ccc2oc(C(=O)N(Cc3ccncc3)CC3CCCO3)c(C)c2c1 (centres undefined) | 35* | -3% | 19% | 54*
CC1C(=O)N(Cc2cn(CCC3OCCCO3)nn2)CCS(=O)(=O)N1Cc1ccc(-c2ccc(Cl)cc2)cc1 (centres undefined) | x | x | 11µM* | x
C(=NN1CCCCCC1)c1c[nH]c2ccccc12 | x | x | 33% | x
CCC1C/C(=C\c2cc(OC)c(OC)cc2OC)C(=O)/C(=C/c2cc(OC)c(OC)cc2OC)C1 (centres undefined) | 3 | -21% | u | -4
COc1ccc(OC)c(NC(=O)CCCc2nnc3n(C(C)C)c(=O)c4sccc4n23)c1 | x | -2% | -10% | x
O=C(CCCc1ccccc1)NC1CC(=O)N(c2ccc(Cl)cc2)C1 (centres undefined) | x | 1% | -14% | x
Cc1ccn2cc(C(=O)Nc3ccccc3N3CCOCC3)nc2c1 | 7 | 6% | x | 4
COc1ccc(-n2nc3cc(C)c(NC(=O)C(C)C)cc3n2)cc1 | 36* | 0% | x | 69*
CC(CNC(=O)c1cc2ccccn2n1)c1ccccc1 (centres undefined) | x | 1% | 22% | x
CC(C)(C)c1ccc(C(=O)Nc2ccccc2NC(=O)c2ccco2)cc1 | 20* | -7% | -19% | 29*
CCOc1ccc(NC(=O)C2CCCN(S(=O)(=O)c3c(C)noc3/C=C/N(C)C)C2)cc1 (centres undefined) | x | 5% | -17% | x
O=C(c1ccco1)c1cn(CC(=O)N2CCCc3ccccc32)c2ccccc12 | 24* | -15% | u | 16
C#Cc1ccc(CN2CCC(C(=O)Nc3ccc(Oc4ccccc4)nc3)CC2)cc1 | -1 | 0% | u | -2
COc1ccc(C)cc1NC(=O)Nc1cccc(-c2noc(C)n2)c1 | x | 6% | -29% | x
O=C(Cn1c(=O)[nH]c2ccccc2c1=O)Nc1ccc2c(c1)OCO2 | 10 | 6% | 20% | 21
Cc1c(I)c(=O)n(-c2ccccc2)n1C | -4 | x | x | -1
CCOC(=O)c1cccc(NC(=O)c2cc(C)nn2-c2ccccc2)c1 | -1 | -8% | -9% | -5
SMILES | Cycloheximide cs | Sm TGR inh | FMDV inh | Shiga inhibitor
CCCOc1ccc(NC(=O)CC2C(=O)N(Cc3ccccc3)C(=S)N2Cc2cccs2)cc1 (centres undefined) | 22* | 0% | 0% | 57
Cc1cc(C)c(C(=O)COC(=O)Cn2c(C)csc2=O)cc1C | 24* | -4% | 36% | 44*
Fc1ccc(CCNC(=S)Nc2ccc(F)cc2)cc1 | 36* | -24% | 42% | 47*
C(=C\c1cc(/C=C/c2ccccc2)ncn1)/c1ccccc1 | 71* | 2% | 10% | 82*
CCc1nc(SC)ncc1C(=O)N1CCN(c2cc(C)ccc2C)CC1 | x | -28% | -20% | x
CN1C(=O)C(=Cc2cccnc2)C(=O)N(C)C1=O | 1 | -17% | 0% | -3
CC(C)NC(=O)c1ccccc1NC(=O)C1COc2ccccc2O1 (centres undefined) | -5 | -7% | u | 14
c1ccc(Cn2nc(-c3ccccc3)nc2-c2ccccc2)cc1 | 54* | -2% | 23% | 52*
COc1ccc(-c2nc3sc(CCNC(=O)c4cccc(C(F)(F)F)c4)c(C)n3n2)cc1 | x | 13% | 34% | x
CC1=C(C(=O)Nc2ccc(C)cc2C)C(C(C)C)n2nc(SCc3ccccc3Cl)nc2N1 (centres undefined) | x | 3% | -15% | x
COc1cc2c(cc1OC)C(COc1ccc3c(C)cc(=O)oc3c1)N(C(=O)Cc1ccccc1)CC2 (centres undefined) | x | 3% | -26% | x
O=C(CCc1ccc(O)c(O)c1)N/N=C/c1cc2c(cc1[N+](=O)[O-])OCO2 | -2 | 16µM* | -20% | -9
CCOc1ccc(Nc2oc(-c3cccs3)nc2C#N)cc1 | 17 | 2% | x | 65
